Measured values published in the supplement of paper PMC8699584.
“And” between values parts separate entries of the source, which are not always exact repeats. Equal values may be shown once. Where a name gives a salt, the structure may show the parent alone. ± gives the standard deviation of the averaged measurements.

Columns and labels:
[1] = tested on: Molm13; experiment: cell viability relative to DMSO control (bortezomib = 0%); higher = less growth inhibition; conditions: 10 nM; 72 h
Summary of the method: (§1)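 Cell viability was assessed by CellTiter-Glo luminescence. Acute myeloid leukemia cells were seeded at 1000 cells per well in 50 µL on a 384-well library of 679 compounds at a single 10 nM dose for 72 h. Per-plate linear regression set DMSO-treated cells at 100% and positive-control-treated cells at 0%.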

[2] = tested on: Mv4-11; experiment: as above; conditions: 10 nM; 72 h
Summary of the method: as §1

Compound | cell viability [1] | cell viability [2]
CS(=O)(=O)CCNCc1ccc(-c2ccc3ncnc(Nc4ccc(OCc5cccc(F)c5)c(Cl)c4)c3c2)o1 [Lapatinib ditosylate monohydrate] | 137 ± 32% | 108 ± 17%
O=C(NCc1cccc(O)c1)Nc1nc(-c2ccncc2)cs1 | 88.6 ± 11% | 121 ± 9%
CC(C)N(CCC(=O)c1ccc2ccccc2c1)Cc1ccccc1 | 96.8 ± 7% | 111 ± 1.4%
CNCc1ccc(-c2cc(-c3nc(-c4ccc(S(=O)(=O)C(C)C)cc4)cnc3N)on2)cc1 | 106 ± 1.8% | 101 ± 18%
O=C(Nc1ccc(OC(F)(F)F)cc1)c1sccc1NCc1ccnc2ccccc12 | 111 ± 3.1% | 109 ± 6%
Cc1cc(Nc2ncnc3ccc(NC4=NC(C)(C)CO4)cc23)ccc1Oc1ccn2ncnc2c1 [Irbinitinib(ARRY-380; ONT-380)] | 103 ± 17% | 112 ± 8.3%
COC(=O)c1ccc2c(c1)NC(=O)/C2=C(\Nc1ccc(N(C)C(=O)CN2CCN(C)CC2)cc1)c1ccccc1 | 87.7 ± 22% | 99.8 ± 8.2%
Nc1ncnc2c1ncn2[C@@H]1O[C@H](COP(=O)(O)O)[C@@H](O)[C@H]1O [Adenosine 5'-monophosphate] | 96 ± 7.5% | 113 ± 2.5%
N#CC[C@H](C1CCCC1)n1cc(-c2ncnc3[nH]ccc23)cn1 | 87.6 ± 8.3% | 109 ± 4%
Cn1cnc2nc(NCCO)nc(NCc3ccccc3)c21 [Iso-Olomoucine] | 119 ± 15% | 113 ± 9.7%
Cc1ccc(NC(=O)c2ccc(CN3CCN(C)CC3)cc2)cc1Nc1nc(-c2cccnc2)cs1 [Masitinib (AB1010)] | 98.2 ± 12% | 116 ± 26%
Nc1ncnc2c1ncn2C1OC(COP(=O)(O)O)C(O)C1O (centres undefined) [Adenosine 5'-monophosphate monohydrate] | 102 ± 34% | 97.2 ± 0.99%
NC(=O)Nc1cc(-c2cccc(F)c2)sc1C(=O)N[C@H]1CCCNC1 | -11.2 ± 3.9% | -9.83 ± 4.2%
CN1CCN(c2ccc(Nc3cc(-c4cccc(-n5ccc6cc(C7CC7)cc(F)c6c5=O)c4CO)cn(C)c3=O)nc2)CC1 | 99.6 ± 8.6% | 107 ± 8.8%
CNC(=O)c1cc(Oc2ccc(NC(=O)Nc3ccc(Cl)c(C(F)(F)F)c3)cc2)ccn1 | 45 ± 3.3% | 45.2 ± 5.3%
Cn1cnc(N)c2ncnc1-2 [3-Methyladenine] | 119 ± 7.3% | 111.9 ± 1.1%
CC(=O)Nc1cccc(-n2c(=O)n(C3CC3)c(=O)c3c(Nc4ccc(I)cc4F)n(C)c(=O)c(C)c32)c1 | 101 ± 25% | 107 ± 1.9%
CC(=O)c1c(C)c2cnc(Nc3ccc(N4CCNCC4)cn3)nc2n(C2CCCC2)c1=O [Palbociclib] | 90.4 ± 13% | 113 ± 9.9%
COc1ccc2c3n(c(=NC(=O)c4cccnc4)nc2c1OC)CCN3 | 88.7 ± 7% | 102 ± 2.9%
O=C1NC(=O)/C(=C\c2ccc3nccnc3c2)S1 | 116 ± 13% | 104 ± 13%
CS(=O)(=O)c1ccc(-c2nc(-c3ccc(F)cc3)c(-c3ccncc3)[nH]2)cc1 | 108 ± 14% | 100.3 ± 0.91%
Cc1cn(-c2cc(NC(=O)c3ccc(C)c(Nc4nccc(-c5cnccn5)n4)c3)cc(C(F)(F)F)c2)cn1 [Radotinib] | 100 ± 2.6% | 107 ± 13%
COc1cc2ncnc(Oc3ccc(CC(=O)Nc4cnn(C(C)C)c4)cc3)c2cc1OC | 24.8 ± 4.2% | 29.8 ± 2.1%

Compound | cell viability [1] | cell viability [2]
O=C(Nc1ccc(CN2CCOCC2)cc1)c1ccc(-c2cccc(Cl)c2)o1 | 113 ± 2.9% | 120 ± 6%
Cc1ccc2nc(-n3[nH]c(C)c(Cc4ccccc4)c3=O)[nH]c2c1 | 103 ± 0.84% | 106 ± 4.3%
Cc1cc(Nc2cc(N3CCN(C)CC3)nc(/C=C/c3ccccc3)n2)n[nH]1 | 89.6 ± 1.1% | 105 ± 9.9%
Cc1c(Cn2c(C)nc3c(C(=O)O)cc(N4CCOCC4)cc32)cccc1C(F)(F)F | 102 ± 5.3% | 110 ± 17%
CC1(C)CC[C@]2(C(=O)O)CC[C@]3(C)C(=CC[C@@H]4[C@@]5(C)CC[C@H](O[C@@H]6O[C@H](C(=O)O)[C@@H](O)[C@H](O[C@@H]7OC[C@@H](O)[C@H](O)[C@H]7O)[C@H]6O)C(C)(C)[C@@H]5CC[C@]43C)[C@@H]2C1 [Momordin Ic] | 87.4 ± 13% | 106 ± 5%
CNC(=O)c1ccc(C)c(-n2c(C)cc(OCc3ccc(F)cc3F)c(Br)c2=O)c1 | 97.9 ± 3.1% | 110 ± 1.8%
NCCCNc1ccc(Nc2nccc(Nc3cc(C4CC4)[nH]n3)n2)cc1 | 94.71 ± 0.31% | 110 ± 7.2%
O=c1cc(-c2ccc(O)cc2)oc2cc(O)cc(O)c12 [Apigenin] | 86.9 ± 19% | 95.3 ± 2.3%
Clc1cnccn1 [2-Chloropyrazine] | 113 ± 6.1% | 94.5 ± 27%
CCCCCCCCCCCCCCCCCCOP(=O)([O-])OC1CC[N+](C)(C)CC1 [Perifosine (KRX-0401)] | 93.8 ± 14% | 110 ± 5.1%
CC(C)c1[nH]nc(Cl)c1-c1ccnc(Nc2ccc(N3CCC(N(C)C)CC3)cn2)n1 | 115 ± 1.8% | 112 ± 9.6%
CC(C)c1cnn2c(NCc3ccccc3)cc(NCCCCCCN)nc12 | 105 ± 20% | 84 ± 18%
C[C@@H]1O[C@@H](O[C@@H]2[C@@H](O)[C@H](OCCc3ccc(O)c(O)c3)O[C@H](CO)[C@H]2OC(=O)/C=C/c2ccc(O)c(O)c2)[C@H](O)[C@H](O)[C@H]1O [Verbascoside] | 89.4 ± 1.9% | 91.6 ± 5.3%
C[C@@H](Oc1ccc2[nH]nc(/C=C/c3cnn(CCO)c3)c2c1)c1c(Cl)cncc1Cl | 97.5 ± 12% | 105 ± 3.5%
COc1ccc(S(=O)(=O)N(C(C)=O)c2ccccc2/C=C/c2cc[n+]([O-])cc2)cc1 | 98.3 ± 18% | 104 ± 27%
O=C(Nc1nc2ccc(NC(=O)C34CC5CC(CC(C5)C3)C4)cc2s1)c1ccccc1 | 117 ± 12% | 101 ± 8.4%
COc1cc2/c(=N/c3ccc(Br)cc3F)nc[nH]c2cc1OCC1CCN(C)CC1 [Vandetanib (ZD6474)] | 116 ± 22% | 117 ± 41%
COc1ccc([C@@H]2OC[C@H]3[C@@H]2CO[C@@H]3c2ccc(O[C@@H]3O[C@H](CO)[C@@H](O)[C@H](O)[C@H]3O)c(OC)c2)cc1OC [Forsythin] | 123 ± 20% | 102 ± 6.1%
CCCCCCCCCCCCCCCCn1cc[n+](Cc2ccccc2)c1C | 124 ± 5.5% | 111 ± 5.8%
CN1CCN(c2ccc(C(=O)Nc3n[nH]c4ccc(Cc5cc(F)cc(F)c5)cc34)c(NC3CCOCC3)c2)CC1 [Entrectinib] | 87.5 ± 7% | 104 ± 24%
NC(=O)c1ccc(N(C(N)=O)c2c(F)cccc2F)nc1-c1ccc(F)cc1F | 93.7 ± 5.1% | 98.7 ± 8.1%
CC1(C)CNc2cc(NC(=O)c3cccnc3NCc3ccncc3)ccc21 [Motesanib (AMG-706)] | 106 ± 20% | 107 ± 5.2%
CN1CCCN(C(=O)c2cccc(-c3ccc(/C=C4/C(=O)Nc5ccc(Cl)cc54)o3)c2)CC1 | 127 ± 13% | 120 ± 2.9%

Compound | cell viability [1] | cell viability [2]
O=C1C(Cl)=C(NCCN2CCOCC2)C(=O)c2ncccc21 | 111 ± 23% | 121 ± 2.5%
COc1cc2ccc(=O)oc2cc1O [Scopoletin] | 102.2 ± 0.33% | 109.9 ± 0.78%
C#Cc1cccc(Nc2ncnc3cc4c(cc23)OCCOCCOCCO4)c1 [Icotinib Hydrochloride] | 100 ± 4.9% | 105 ± 9.2%
O=S(=O)(NCCNC/C=C/c1ccc(Br)cc1)c1cccc2cnccc12 [H-89 (hydrochloride)] | 114 ± 19% | 109 ± 5.8%
c1cc(-c2cnn3cc(-c4ccc(OCCN5CCCCC5)cc4)cnc23)ccn1 [Dorsomorphin dihydrochloride] | 58.3 ± 6.7% | 65.7 ± 3.6%
O=C(Nc1nc2cccc(-c3ccc(CN4CCS(=O)(=O)CC4)cc3)n2n1)C1CC1 [Filgotinib (GLPG0634)] | 86.4 ± 6% | 107.7 ± 0.87%
N#CCNC(=O)c1ccc(-c2ccnc(Nc3ccc(N4CCOCC4)cc3)n2)cc1 [Momelotinib (CYT387)] | 98.5 ± 17% | 110 ± 16%
CN1C(=O)C(c2c[nH]c3ccccc23)=C(c2c[nH]c3ccccc23)C1=O [Bisindolylmaleimide V] | 124 ± 11% | 113 ± 9.1%
Cn1cc(-c2cnn3c(N)c(Br)c([C@@H]4CCCNC4)nc23)cn1 | 92.5 ± 4.6% | 104 ± 4.8%
N#C/C(=C(/N)Sc1ccc(N)cc1)c1ccccc1C(F)(F)F | 108 ± 28% | 110 ± 8.3%
COc1cc2ncnc(Nc3cccc(Br)c3)c2cc1OC | 93.4% and 102% | 99.1% and 113%
COc1cc2ncc(-c3ccccc3)nc2cc1OC | 101 ± 4.1% | 113 ± 9.7%
CN(C)CCN(Cc1ccc(Cl)cc1)c1ccccn1 [Chloropyramine hydrochloride] | 105 ± 27% | 107 ± 12%
COc1cc2ncnc(Sc3nnc(C)s3)c2cc1OC | 127 ± 30% | 115 ± 14%
Cc1ccc(C(=O)Nc2ccc(CN3CCN(C)CC3)c(C(F)(F)F)c2)cc1C#Cc1cnc2cccnn12 | 6.99 ± 13% | 3.31 ± 4.5%
CC(C)(C#N)c1ccc(N2C(=O)OCc3cnc4ccc(-c5cnc6ccccc6c5)cc4c32)cc1 | 93.6 ± 11% | 102 ± 9.2%
Cc1ccc(-c2csc3ncnc(SCCC(=O)O)c23)cc1 | 108 ± 3.3% | 117 ± 10%
CCOc1ccn(-c2ccc(F)cc2)c(=O)c1C(=O)Nc1ccc(Oc2ccnc(N)c2Cl)c(F)c1 | 102.7 ± 0.96% | 114 ± 7%
Brc1c(Br)c(Br)c2n[nH]nc2c1Br | 113 ± 13% | 97.11 ± 0.32%
N#CC[C@H](C1CCCC1)n1cc(-c2ncnc3[nH]ccc23)cn1 [Ruxolitinib] | 105 ± 10% | 111.1 ± 0.83%
O=C1Nc2ccc(CN3C(=O)CSC3=O)cc2/C1=C/c1cc(CN2CCOCC2)c[nH]1 | 92.3 ± 7.1% | 110 ± 8.4%
